Screening results (PubChem BioAssay)
Only some compounds are listed: those with a hit (about 1.5% of all), similar ones and a draw of the others.
rTrxR1 inhibitor = rat TrxR1 inhibition; O89049; recombinant rTrxR1, NADPH fluorescence consumption, selenite substrate; Potency, µM (top dose mostly 114 µM), inactives show at the highest dose activity change, negative = inhibition, most hits filed as inhibitors; 390,000 compounds, 1% hits; AID 588453; also: potency is read from the fitted curve at half-maximal effect; nearly all actives have a fitted effect of over 65% in size
Target sequence (O89049 whole entry, looked up): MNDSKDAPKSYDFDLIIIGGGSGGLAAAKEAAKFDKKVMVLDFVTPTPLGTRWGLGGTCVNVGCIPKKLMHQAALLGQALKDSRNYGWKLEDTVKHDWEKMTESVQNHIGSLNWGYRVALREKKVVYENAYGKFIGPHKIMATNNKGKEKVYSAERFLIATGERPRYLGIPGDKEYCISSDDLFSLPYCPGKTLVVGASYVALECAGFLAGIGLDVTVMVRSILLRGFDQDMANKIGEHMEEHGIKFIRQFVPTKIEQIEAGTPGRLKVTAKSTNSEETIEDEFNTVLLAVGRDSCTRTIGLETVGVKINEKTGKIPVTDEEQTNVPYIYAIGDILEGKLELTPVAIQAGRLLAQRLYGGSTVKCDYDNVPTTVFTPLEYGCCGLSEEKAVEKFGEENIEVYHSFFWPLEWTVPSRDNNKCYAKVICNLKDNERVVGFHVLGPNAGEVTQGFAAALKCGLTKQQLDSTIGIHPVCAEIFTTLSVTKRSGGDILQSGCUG
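Rat TrxR1 (90 nM in the dispensed reagent) was pre-reduced with 400 uM NADPH for 5 min at room temperature, then incubated with compound for 15 min. After 400 uM selenite was added, NADPH fluorescence (Ex 340/Em 450 nm) was followed for 8 min.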
GALK inh = galactokinase (human) inhibition | Potency, µM (series often up to 57.5 µM), without a hit: top-dose activity change, negative = inhibition, actives largely listed as inhibitors | P51570 | 270,000 compounds, 0.007% hits | AID 1868 | Purified GALK, Kinase-Glo residual ATP luminescence; also: potency is read from the fitted curve at half-maximal effect
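GALK at 5 nM final was combined with compound, 35 uM ATP and 100 uM galactose in HEPES pH8.0 with MgCl2 and DTT. The reaction ran one hour at room temperature before luminescent ATP detection.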
USP1-UAF1 inh = USP1/UAF1 (human) deubiquitinase inhibition; O94782; recombinant USP1/UAF1, Ub-Rhodamine cleavage fluorescence; Potency, µM (series often up to 57.1 µM), inactives show at the highest dose activity change, negative = inhibition, actives largely listed as inhibitors; 390,000 compounds, 0.23% hits; AID 743255; also: potency is read from the fitted curve at half-maximal effect; nearly all actives have a fitted effect of over 60% in size
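1 nM enzyme complex + cpd, 15 min RT; start with Ub-Rho 150nM final; kinetic fluorescence ex 480/em 540, 6 reads q60 s. Buffer 50mM HEPES pH 7.8, 0.5mM EDTA, 0.1 mg/ml BSA, 1mM TCEP, 0.01% Tween-20.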
FBPA coupling cs = inhibits coupling enzyme system, counter-screen for aldolase hits; activity change, negative = inhibition, % at 58.2 µM, hits read low; 290,000 compounds, 0.67% hits; coupling enzyme system counterscreen, AmpLite Red fluorescence; in the data active = activity change below about -30%
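Counterscreen lacking aldolase: glyceraldehyde-3-phosphate coupling-enzyme reagent preincubated 10 min at RT with compound (at 57.5 uM final), then substrate/coupling system with AmpLite Red added; fluorescence read at 525/598 nm after 20 min RT.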
TrxR1 substrate = substrates of rat thioredoxin reductase 1; O89049; purified TrxR1 substrate turnover, NADPH consumption readout; AID 588456; Potency, µM (doses to about 114 µM), for inactives: at the top dose activity change, negative = substrate turnover; 390,000 compounds, 0.01% hits; also: potency is read from the fitted curve at half-maximal effect; nearly all actives have a fitted effect of over 50% in size
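Rat TrxR1, dispensed at 90 nM, was prereduced with 400 uM NADPH (final) for 5 min at ~22 deg C, then incubated with compound 15 min before 400 uM selenite. A first-read NADPH fluorescence drop versus no-compound background flagged substrates.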
* hit, by the source's call; ? = inconclusive; · = not tested or not shown; [ ] = dose if it differs, or a comment. Unless noted, calls follow the shape of the dose curve; as a rule, active = well fitted curve in the direction sought with a large enough effect; inconclusive = small, poorly fitted or top-dose-only effect, or another doubt; inactive = no such curve, though single readings can be large; an effect the other way counts as inactive or inconclusive. % is scaled to controls: 0 for no effect and ±100 for the full control effect.

SMILES	rTrxR1 inhibitor	GALK inh	USP1-UAF1 inh	FBPA coupling cs	TrxR1 substrate
CCC(=O)Oc1ccc2oc(=O)cc(C)c2c1	10%	1%	-11%	1	5%
O=C(C[n+]1ccc(Cl)c2ccc(Cl)cc21)c1ccc(F)cc1	8%	·	·	·	14%[0.0914 µM]
C=CCn1c(Sc2ncc([N+](=O)[O-])s2)n[nH]c1=O	0.32µM*	0%	-10%	-7	12%[57.1 µM]
COc1ccc(Cn2nnnc2C(c2ccc(N(C)C)cc2)N2CCC(C(N)=O)CC2)cc1 (stereo not given)	7.1µM*	4%	0%	1	0%[57.1 µM]
COc1ccc(NC(=O)NC(C)(C(F)(F)F)C(F)(F)F)cc1	12%[57.1 µM]	·	-20%	-1	-8%
CC[C@H](C)[C@H](N)C(=O)N[C@H]1CCC(=O)NCC(C(=O)N[C@@H](Cc2ccc(O)cc2)C(=O)N[C@@H](CCCNC(=N)N)C(=O)N[C@@H](CC(C)C)C(=O)N[C@@H](CCCNC(=N)N)C(=O)N[C@@H](Cc2ccc(O)cc2)C(N)=O)NC(=O)[C@@H]2CCCN2C(=O)[C@@H](NC(=O)[C@@H](N)[C@@H](C)CC)CCC(=O)NCC(C(=O)N[C@@H](Cc2ccc(O)cc2)C(=O)N[C@@H](CCCNC(=N)N)C(=O)N[C@@H](CC(C)C)C(=O)N[C@@H](CCCNC(=N)N)C(=O)N[C@@H](Cc2ccc(O)cc2)C(N)=O)NC(=O)[C@@H]2CCCN2C1=O (stereo not given in full)	·	·	·	1	·
COc1cccc(CN2CC(C(=O)NCCc3ccc(C)o3)CCC2=O)c1 (stereo not given)	20µM*	-5%	-8%	·	7%
O=C(CCl)Nc1nc(-c2ccco2)c(-c2ccco2)s1	13µM*	-8%	-23%	-4	-2%
O=C(Cn1nc(Cc2ccncc2)c2ccccc2c1=O)N1CCc2ccccc2C1	59%	-2%	28µM*	-25	15%
NC(=S)N=Nc1c(O)[nH]c2ccc(F)cc12	-7%	·	-19%	-2	-9%
CCOC(=O)c1c(C)oc2c1c1c(c3ccccc32)OCN(CCCC(=O)O)C1	3.5µM*	4%	-27%	-22	-1%
N#C/C(=C/c1ccc(N2CCOCC2)o1)c1ccc(Cl)cc1	3.2µM*	2%	28µM*	-47*	-2%
C/C(CC(=O)N1CCCC1)=N\NC(=O)c1cc2ccccc2cc1O	20%	-2%	-25%	-65*	-5%
COc1cc2nc(N3CCOCC3)nc(NC3CCN(Cc4ccccc4)CC3)c2cc1OC	-34%	·	·	·	31%
c1ccc(-c2ccc(-c3csc4ncnc(Sc5nnnn5-c5ccccc5)c34)cc2)cc1	-14%	·	·	·	-3%[0.0914 µM]
COCCNC(=O)CSc1nc2ccc(N3CCOCC3)cc2c(=O)n1Cc1ccc(OC)cc1	?	-3%	-15%	-39*	10%
CNc1nc2[nH]c(=O)c3c(c2s1)OC(N)=C(C#N)C3c1cccc(F)c1 (stereo not given)	0%	-1%	-18%	-51*	-3%
N#CC1=C(N)C(C#N)(C#N)C(c2cccnc2)C2CCCC=C12 (stereo not given)	·	1%	·	-36*	·
COc1ccc(Nc2ccc(OC)cc2)cc1	12%	6%	-20%	-41*	0%
O=C1c2cccnc2C(=O)N1c1nc(-c2ccccc2)cs1	7%[0.0914 µM]	·	·	·	10%
CCOC(=O)c1c(C)oc2c1c(C=NCc1ccccn1)c(O)c1ccccc12	-31%	-4%	?	-53*	-22%
Cc1nc([N+](=O)[O-])c(Sc2nc3ccccc3n2C)n1Cc1ccccc1	6.3µM*	-3%	-10%	0	-3%
CC12CN3CC(C)(CN(C1)C3c1c[nH]c3ccccc13)C2=O (stereo not given)	12%[57.1 µM]	0%	-14%	2	7%[57.1 µM]
Cc1cc(C(=O)N/N=C/c2ccc(O)c(O)c2O)c(C)n1-c1ccccc1	-11%	0%	-23%	-33*	-1%
COCCn1c(C)cc(O)c(C(c2ccc(Cl)cc2)N2CCN(c3ccccc3)CC2)c1=O (stereo not given)	?	·	4%	·	8%[57.1 µM]
SMILES	rTrxR1 inhibitor	GALK inh	USP1-UAF1 inh	FBPA coupling cs	TrxR1 substrate
COC(=O)CN1C(=S)N(c2ccc(OC)cc2)C(=O)/C1=C/c1ccc(OC)cc1	-3%	4%	-21%	-1	-12%
Cn1c(=O)c(Nc2ccc(Cl)cc2)c2c3c(cccc31)C(=O)c1ccccc1-2	23%[57.1 µM]	1%	10µM*	-4	2%[57.1 µM]
Oc1cccc2c(NC(=S)Nc3ccc(OC(F)F)cc3)cccc12	22%	2%	-17%	-48*	20%
Cc1ccc(S(=O)(=O)c2nc(S(C)(=O)=O)sc2N2CCC(C)CC2)cc1	13µM*	0%	-32%	·	5%
O=CN/N=C/c1c(O)ccc2ccccc12	16%	-1%	-10%	-3	2%
c1coc(-c2nc3cc4ccccc4cc3nc2-c2ccco2)c1	4.5µM*	·	·	·	-6%
CC(C)(C)OC(=O)NCCc1nnc(SCc2ccccc2Cl)o1	-4%	2%	-5%	3	-6%
Cc1ccc(C)c(CN2C(=O)COc3ccccc32)c1	18%[57.1 µM]	7%	-4%	0	-1%[57.1 µM]
Cc1ccccc1C(=O)Nc1cccc(-c2nnc(SCC(=O)NCc3ccco3)n2C)c1	0%	·	·	·	1%
O=C(c1ccc2c(c1)OCCO2)N1CCN(c2nc(-c3cccs3)nc3ccccc23)CC1	3%	·	·	·	7%
COc1ccc(-c2nc3n(n2)C(=O)CC(c2ccco2)S3)cc1 (stereo not given)	14µM*	-3%	-7%	-2	3%
Cn1cc(/C=C/c2cc[n+](C)cc2)c2cc(Cl)ccc21	12%[57.1 µM]	2%	-18%	-2	3%[57.1 µM]
COc1cc(/C=C/c2nc3ccccc3nc2/C=C/c2cc(OC)c(OC)c(OC)c2)cc(OC)c1OC	2%	·	·	·	3%[0.0914 µM]
CN1N=C(C(C)(C)C)CC1=O	-62%	0%	?	-32*	11%[57.1 µM]
CC(C)c1cc2c(c(O)c1O)[C@@]13CCCC(C)(C)C1CC2OC3=O (stereo not given in full)	16µM*	·	-22%	-30*	4%
CCCC[C@H](NC(=O)[C@H](CO)NC(=O)[C@H](Cc1ccc(O)cc1)NC(=O)[C@H](CO)NC(C)=O)C(=O)N[C@@H](CCC(=O)O)C(=O)N[C@@H](Cc1cnc[nH]1)C(=O)N[C@H](Cc1ccccc1)C(=O)N[C@@H](CCCNC(=N)N)C(=O)N[C@@H](Cc1c[nH]c2ccccc12)C(=O)NCC(=O)N[C@@H](CCCCN)C(=O)N1CCC[C@H]1C(=O)N[C@H](C(N)=O)C(C)C	·	·	·	0	·
CC1CN(C2=Nc3cccc4cccc2c34)CC(C)O1 (stereo not given)	7%[57.1 µM]	0%	?	-46*	-12%[57.1 µM]
